Test results taken from PubChem BioAssay AID778 (Sanford-Burnham Center for Chemical Genomics, 2007).
The whole screen tested about 96,000 compounds, of which about 20,000 (21%) were called active.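 The calls were made as follows: active = CYP2C19 inhibition above a set limit at 5 µM in the primary screen (cut at about 50% in these data); inactive = the rest.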 The list is a sample of the results.

molecular target: Cytochrome P450 2C19 (Homo sapiens) (UniProt P33261); assay: blockers of cytochrome P450 2C19 activity – biochemical, luminescence, ADME assay, primary screen (AID 778); details: CYP2C19 Supersomes, luciferin-H EGE luminescence, 30 min; at 5 µM; hits give high values;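 also: plate controls were negative control wells for no effect and 2.5 mM tranylcypromine positive control for full effect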
Sequence (P33261 whole entry, looked up): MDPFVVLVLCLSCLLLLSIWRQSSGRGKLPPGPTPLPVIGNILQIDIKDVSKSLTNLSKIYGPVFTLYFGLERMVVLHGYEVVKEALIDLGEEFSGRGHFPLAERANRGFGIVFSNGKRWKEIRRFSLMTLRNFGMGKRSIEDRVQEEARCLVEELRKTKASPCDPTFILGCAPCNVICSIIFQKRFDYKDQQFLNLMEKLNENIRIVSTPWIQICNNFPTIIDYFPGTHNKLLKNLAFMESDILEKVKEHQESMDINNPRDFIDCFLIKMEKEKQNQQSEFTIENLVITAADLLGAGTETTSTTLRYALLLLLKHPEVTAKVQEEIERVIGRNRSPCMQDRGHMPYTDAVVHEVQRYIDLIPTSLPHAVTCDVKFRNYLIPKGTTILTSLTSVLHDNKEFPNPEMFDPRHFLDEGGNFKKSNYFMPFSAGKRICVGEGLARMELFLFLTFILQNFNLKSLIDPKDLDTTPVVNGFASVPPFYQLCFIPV

| Compound | inhibition |
| --- | --- |
| O=C(O)C1CSC(c2cccnc2)N1 (stereo not given) | -10.8% (inactive) |
| CCOC(=O)c1c(N)n(Cc2ccccc2)c2nc3ccccc3nc12 | -1% (inactive) |
| O=C(C1CC(=O)N(C2CCCC2)C1)N1CCC2(CC1)OCCO2 (stereo not given) | 10.5% (inactive) |
| CCC/C(=N\O)c1c[nH]c2ccccc12 | 72.6% (active) |
| CC(=O)c1ccc(OC(NC(=O)Cc2ccccc2)C(Cl)(Cl)Cl)cc1 (stereo not given) | 83.1% (active) |
| CCN1CCN(C(=O)Cc2coc3cc(C)cc(C)c23)CC1 | 89.1% (active) |
| Cc1cc(C)cc(NC(=S)NC2CC3CCCC(C2)N3Cc2cccs2)c1 (stereo not given) | 22.1% (inactive) |
| COc1ccccc1N1CCN(C(CNC(=O)Oc2ccccc2)c2cccnc2)CC1 (stereo not given) | 39.7% (inactive) |
| COc1ccc(C2NCc3ccc4c(c3-n3cccc32)OCO4)cc1OC (stereo not given) | 77.5% (active) |
| Cc1ccc(C)c(NC2=NCCCS2)c1 | 7.4% (inactive) |
| CC(C)c1ccc(O)c(CN2CCN(c3ccccc3)CC2)c1 | 19.8% (inactive) |
| CCCCCCN=C(CC)c1c(O)n(CCCC)c(=O)[nH]c1=O | 73.6% (active) |
| CCOC(=O)C1CN(C)CCC1=O (stereo not given) | -3.5% (inactive) |
| CC[N+](CC)(CC)CCCCCCCCCC[N+](CC)(CC)CC | 14.9% (inactive) |
| CCC(=NCCc1ccccc1)c1c(O)n(C2CCCCC2)c(=O)[nH]c1=O | 11.8% (inactive) |
| CCC(=NCCCO)c1c(O)n(-c2ccc(OC)cc2)c(=O)[nH]c1=O | -9.4% (inactive) |
| CN1CCC(N(C)Cc2cccnc2)CC1 | -0.7% (inactive) |
| CCOc1ccc(CN(CCCl)CCCl)cc1C(=O)OC | 63.9% (active) |
| O=C(CN1CCCCC1)Nc1ccc(Br)cc1C(=O)c1ccccc1Cl | 10.3% (inactive) |
| Nc1ccc(C(=O)N/N=C2/CN3CCC2CC3)cc1 | 15.9% (inactive) |
| COc1ccc(CCn2c(O)c(C=NC3CC3)c(=O)[nH]c2=O)cc1OC | 94.9% (active) |
| COC(=O)C(c1ccccc1)N1CCCCCC1 (stereo not given) | 12.8% (inactive) |
| COc1ccc(C(=O)C2CN(C)CC2C(=O)c2ccc(OC)cc2)cc1 (stereo not given) | 8.9% (inactive) |

| Compound | inhibition |
| --- | --- |
| CN1CCN(C(=O)COc2ccc(C(C)(C)C)cc2Br)CC1 | 66.5% (active) |
| Cc1cc(N2C(=O)C3CCCN3C2c2ccc(Cl)c(Cl)c2)no1 (stereo not given) | 11.9% (inactive) |
| O=C1NC(=O)C(C/C=C/c2ccccc2)C(=O)N1 | 5% (inactive) |
| CC(=NCc1ccc2c(c1)OCO2)c1c(O)[nH]c(=O)[nH]c1=O | -13.9% (inactive) |
| CC(=O)Nc1ccccc1C(=O)OCC(=O)c1cccc2ccccc12 | 51.1% (active) |
| O=C(CSC1c2ccccc2-c2ccccc21)N/N=C/c1ccccc1 | 25.3% (inactive) |
| CC1(C)C(c2ccccc2)=NC(c2cccnc2)=[N+]1[O-] | 16.4% (inactive) |
| CCCCCn1c(=O)c(C(=O)NCc2ccccn2)c(O)c2ccccc21 | 26% (inactive) |
| Cc1ccc(N(C)C(=O)Oc2cccc3ccc(C)nc23)cc1 | 55.4% (active) |
| COC(=O)C(O)(c1ccc(NC(=O)c2ccco2)c(OC)c1)C(F)(F)F (stereo not given) | 39% (inactive) |
| CCc1nc2ccccc2c(=O)n1-c1cccc(OC)c1 | 33.5% (inactive) |
| CCOC(=O)c1c(-c2ccccc2)oc2ccc(OC(=O)N(C)C)cc12 | 60.7% (active) |
| CCOC(=O)C1SC2(C(F)(F)C(F)F)CC1(O)c1c(c(OC)c3occc3c1OC)O2 (stereo not given) | 92.1% (active) |
| O=c1c2ccccc2nc(-c2ccc(Cl)cc2Cl)n1-c1ccncc1 | 76.4% (active) |
| CN1CCN(Cc2ccccc2C(F)(F)F)CC1 | 7.9% (inactive) |
| CC1=C(C(=O)Nc2ccccc2)SCCO1 | -3.1% (inactive) |
| CN1C2C=C(N(C(=O)c3ccc(Cl)cc3)c3ccccc3)CC1CC2 (stereo not given) | 19.9% (inactive) |
| c1cncc(CNC2=NCCC2)c1 | -16.9% (inactive) |
| Fc1ccc(N2CCN(Cc3ccc4c(c3)OCO4)CC2)cc1 | 22.5% (inactive) |
| O=C(CCN1CCCCC1)NCC(=O)Nc1ccc(Br)cc1C(=O)c1ccccc1 | -17.3% (inactive) |
| O=C(c1cc(S(=O)(=O)N2CCOCC2)ccc1F)N1CCC2(CC1)OCCO2 | -8% (inactive) |
| O=C(c1cc2nc(-c3ccccc3)cc(-c3ccccc3)n2n1)N1CCC2(CC1)OCCO2 | 94% (active) |
| CNC(=O)N(C)c1nnc(C(C)(C)C)s1 | -8.5% (inactive) |

| Compound | inhibition |
| --- | --- |
| CCOC(=O)C1=C(C)OC(N)=C(C(=O)OC)C12C(=O)Nc1ccc(Br)cc12 (stereo not given) | 62.4% (active) |
| C/C(CCc1c[nH]c2ccccc12)=N\O | 12% (inactive) |
| Cc1ccc(P(=S)(c2ccc(C)o2)N2CCOCC2)o1 | 36.5% (inactive) |
| C=CCN1C(=O)C2(C(C(=O)OCC)=C(N)Oc3c2c(=O)oc2ccccc32)c2ccccc21 (stereo not given) | 88.5% (active) |
| c1ccc2sc(C3CCCNC3)nc2c1 (stereo not given) | -18.4% (inactive) |
| N[C@@H](Cc1c[nH]c2ccccc12)c1nnc(SCc2c(F)cccc2Cl)o1 | 74.1% (active) |
| O=C1/C(=C\c2ccc3c(c2)OCO3)N2CCC1CC2 | 40% (inactive) |
| COc1cc(Cn2c(N)c(C(=O)NCc3ccco3)c3nc4ccccc4nc32)cc(OC)c1OC | 93.2% (active) |
| CCC(=NCc1ccco1)c1c(O)n(Cc2ccccc2)c(=O)[nH]c1=O | 49.6% (inactive) |
| COC(=O)CN1C(=O)C2(C(C(=O)OC)=C(N)Oc3ccccc32)C2=C1CC(C)(C)CC2=O (stereo not given) | 18.2% (inactive) |
| CCCCn1c(O)c(C(CC)=NCc2ccco2)c(=O)[nH]c1=O | 29.9% (inactive) |
| CC(=O)c1c(O)n(C2CCCCCC2)c(=O)[nH]c1=O | 27% (inactive) |
| Cc1ccc2c(c1)C1CN(C)CCC1N2C(=O)Cn1nnc(-c2ccccc2F)n1 (stereo not given) | 8.3% (inactive) |
| Cc1nc2nc(C)c(CCC(=O)N3CCC4(CC3)OCCO4)c(C)n2n1 | 0% (inactive) |
| COc1ccccc1N=C1SCCCN1C | -31.2% (inactive) |
| CC(=O)NC(=O)NC(C)Cc1ccccc1 (stereo not given) | -11.6% (inactive) |
| COc1ccc(S(=O)(=O)NCc2ccc(C(=O)N3CCC4(CC3)OCCO4)cc2)cc1 | -0.4% (inactive) |
| CCN1c2nc3c(C)cccn3c(=O)c2CC2(C(=O)N(C)C(=O)N(C)C2=O)C1C (stereo not given) | -11.5% (inactive) |
| CN1CCN(Cc2ccc(OC(F)(F)F)cc2)CC1 | 20.2% (inactive) |
| Cc1cccc(N2C(=O)NC(=O)/C(=C\c3cnn(-c4ccccc4)c3)C2=O)c1 | -9.4% (inactive) |
| CCOC(=O)c1c(C)c(C(=O)N2CCC3(CC2)OCCO3)c(C)n1CC | 49.7% (inactive) |
| CCN(CC)P(=O)(Oc1cccc(C)c1)N(CC)CC | 78.8% (active) |
| CNP1(NC)=Nc2nn(-c3ccccc3)c(N)c2C(c2ccccc2)=N1 | -1.8% (inactive) |

| Compound | inhibition |
| --- | --- |
| CCC(=O)CC(c1ccc([N+](=O)[O-])cc1)c1c(O)c2ccccc2oc1=O (stereo not given) | 1.3% (inactive) |
| CCN(CC)CCOC(=O)c1cc2cc(COC)ccc2o1 | -6.5% (inactive) |
| CN(C)C(=O)NC(O)C(Cl)(Cl)Cl (stereo not given) | 23.9% (inactive) |
| CCNc1nc2[nH]c(=O)c3c(c2s1)OC(N)=C(C#N)C3c1cccs1 (stereo not given) | -19.6% (inactive) |
| Cc1cc(OCc2cc(C(=O)O)oc2C)c2c3c(c(=O)oc2c1)CCCC3 | -33% (inactive) |
| CC(C)(C)c1ccc(CN2C(=O)CN=C(c3ccccc3)c3ccccc32)cc1 | 16.5% (inactive) |
| CCCC(C)n1[nH]c(=O)c2c1NC(=O)CSC2c1ccc(OC)c(OC)c1 (stereo not given) | 7.2% (inactive) |
| Cc1ccc(Cn2nnnc2CN2CCC(n3nnc4ccccc43)CC2)cc1 | 87.4% (active) |
| CCN(CC)C(=O)c1ccc(NC(=O)c2cc(-n3cnnc3)ccc2Cl)cc1 | 11.1% (inactive) |
| CCOC(=O)CC1=C(C(=O)OCC)C2(C(=O)N1)C(C(=O)OC)=C(N)Oc1ccccc12 (stereo not given) | 4.8% (inactive) |
| C=Cn1ccnc1P(=S)(c1cc(N(CC)CC)ns1)c1nccn1C=C | 18.8% (inactive) |
| Fc1cccc(F)c1CN1CCN(Cc2c(F)cccc2F)CC1 | 94.4% (active) |
| Cn1c(C(=O)N2CCC(C(=O)N3CCC4(CC3)OCCO4)CC2)cc2sccc21 | 7.5% (inactive) |
| OC(CNC1CCCCC1)c1ccccc1 (stereo not given) | 58.5% (active) |
| O=C(COc1ccc2ccccc2c1)N1CCN(Cc2ccncc2)CC1 | 90.1% (active) |
| CC(=O)N(C1=NCCCS1)c1ccccc1F | 7.3% (inactive) |
| Cn1c(O)c(C=Nc2ccc3c(c2)CCC3)c(=O)n(C)c1=O | 31.3% (inactive) |
| CCOC(=O)C(O)(c1ccc(NC(=O)c2ccco2)c(OC)c1)C(F)(F)F (stereo not given) | 25.1% (inactive) |
| CCCCCn1c(=O)c(C(=O)Nc2c(C)n(C)n(-c3ccccc3)c2=O)c(O)c2ccccc21 | 1.4% (inactive) |
| CC(C)c1ccc(OCC(=O)N2CCN(C)CC2)c(Br)c1 | 76% (active) |
| CCc1cccc2c(C#N)cn(CC(=O)N3CCOCC3)c12 | 6.7% (inactive) |
| O=c1c2ccccc2nc(-c2ccco2)n1-c1ccc(Br)cn1 | -3.5% (inactive) |
| CSC1=NP(=S)(SC)N(C)c2nc3n(c21)CCC3 (stereo not given) | 8.2% (inactive) |

| Compound | inhibition |
| --- | --- |
| COc1ccccc1-n1c(O)c(C=NC2CC2)c(=O)[nH]c1=O | 42.1% (inactive) |
| C[N+]12CN3CN(CN(C3)C1)C2 | -6.5% (inactive) |
| CCOC(=O)c1c(N)n(CCN2CCOCC2)c2nc3ccccc3nc12 | 13.3% (inactive) |
| O=C(c1cc(-c2ccncc2)nc2ccccc12)N1CCC2(CC1)OCCO2 | 35.1% (inactive) |
| Cc1cccc(-n2c(C)nc3cc(C(=O)N4CCC5(CC4)OCCO5)ccc32)c1 | 6.6% (inactive) |
| COc1ccc(CN2CCN(c3ccccc3F)CC2)c(OC)c1 | 86.7% (active) |
| COc1ccc(-c2nc(CS(=O)CC(=O)N3CCC4(CC3)OCCO4)c(C)o2)cc1 (stereo not given) | 13.3% (inactive) |
| CC(=O)N1CN2CN(C(C)=O)CC(C(=O)c3ccc(Br)cc3)(C2)C1 | -5.5% (inactive) |
| CCOc1ccc(C2SCC(=O)Nc3c2c(C)nn3C2CCOC(C)(C)C2)cc1 (stereo not given) | 7% (inactive) |
| CC(=NC1CCN(Cc2ccccc2)CC1)c1c(O)n(C)c(=O)n(C)c1=O | 8.1% (inactive) |
| CC(=NCC1CCCO1)c1c(O)n(-c2ccccc2)c(=O)[nH]c1=O (stereo not given) | 22.9% (inactive) |
| CC(=C1C(=O)c2ccccc2C1=O)N1CCN(CCN=Cc2c(O)n(C)c(=O)n(C)c2=O)CC1 | 24.7% (inactive) |
| CCOC(=O)C(O)(c1ccc(N)c(OC)c1)C(F)(F)F (stereo not given) | 20.4% (inactive) |
| Cc1nc2ccccn2c1P(=S)(N1CCCCC1)N1CCCCC1 | 17.2% (inactive) |
| COc1ccc(CCn2c(O)c(C=NCCCn3ccnc3)c(=O)[nH]c2=O)cc1OC | 16.7% (inactive) |
| COC(=O)N(c1ccc(OC)cc1)P1(=S)OCCC(C)O1 (stereo not given) | 21.5% (inactive) |
| Cn1c(O)c(C=NCCCC(=O)O)c(=O)n(C)c1=O | -13.4% (inactive) |
| CC12CN3CC(C)(CN(C1)C3c1cccs1)C2 (stereo not given) | 7.6% (inactive) |
| CCOP(=S)(OCC)SCOC(=O)NCC(=O)OC | 95.6% (active) |
| COc1ccccc1CN1CCN(C(=O)Cc2ccccc2)CC1 | 68.1% (active) |
| N#Cc1ccc(Cn2cc(C(=O)c3ccco3)c3ccccc32)cc1 | 9.2% (inactive) |
| NC(=O)Nc1cccc(C(F)(F)F)c1 | 26.2% (inactive) |
| c1ccc(C2NCc3ccccc3-n3cccc32)cc1 (stereo not given) | 33% (inactive) |
